PubChem BioAssay AID1159580 (chemical genetic matrix, 2015)
Screen size: about 5,500 compounds; about 2,000 (36%) were called active. Inconclusive results (about 18%) are left out. No stated cut-off is given here; in the data, active means normalized growth mostly below about 0.91 (no sharp cut-off); inconclusive means no clear call, values can overlap the other calls; inactive means mostly above about 0.92. The list shows a part of the results.

Experiment: chemical genetic growth profiling, strain panel (AID 1159580);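 further: tested at 20 µM; growth read once vehicle control cultures reached saturation at 30 °C; 1 = growth at the plate median or of vehicle wells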
Conditions: growth OD
[1] = S. cerevisiae deletion strains, locus YGR078C, strain PAC10, stronger effect = lower value
[2] = S. cerevisiae deletion strains, locus YMR307W, strain GAS1, stronger effect = lower value
[3] = S. cerevisiae deletion strains, locus YNL153C, strain GIM3, stronger effect = lower value
[4] = S. cerevisiae deletion strains, locus YNL322C, strain KRE1, stronger effect = lower value
[5] = S. cerevisiae deletion strains, locus YPL055C, strain LGE1, stronger effect = lower value
[6] = S. cerevisiae deletion strains, locus YPL241C, strain CIN2, stronger effect = lower value
[7] = S. cerevisiae deletion strains, locus YAL013W, strain DEP1, stronger effect = lower value
[8] = S. cerevisiae deletion strains, locus YBR229C, strain ROT2, stronger effect = lower value
[9] = S. cerevisiae deletion strains, locus YCL061C, strain MRC1, stronger effect = lower value
[10] = S. cerevisiae deletion strains, locus YDL101C, strain DUN1, stronger effect = lower value
[11] = S. cerevisiae deletion strains, locus YDL134C, strain PPH21, stronger effect = lower value
[12] = S. cerevisiae deletion strains, locus YDR150W, strain NUM1, stronger effect = lower value
[13] = S. cerevisiae deletion strains, locus YEL061C, strain CIN8, stronger effect = lower value
[14] = S. cerevisiae deletion strains, locus YHR030C, strain SLT2, stronger effect = lower value
[15] = S. cerevisiae deletion strains, locus YHR087W, strain rtc3, stronger effect = lower value
[16] = S. cerevisiae deletion strains, locus YJR043C, strain POL32, stronger effect = lower value
[17] = S. cerevisiae deletion strains, locus YJR075W, strain HOC1, stronger effect = lower value
[18] = S. cerevisiae deletion strains, locus YKL190W, strain CNB1, stronger effect = lower value
[19] = S. cerevisiae deletion strains, locus YLR039C, strain RIC1, stronger effect = lower value
[20] = S. cerevisiae deletion strains, locus YLR058C, strain SHM2 (second series), stronger effect = lower value
[21] = S. cerevisiae deletion strains, locus YLR085C, strain ARP6, stronger effect = lower value
[22] = S. cerevisiae deletion strains, locus YLR262C, strain YPT6, stronger effect = lower value
[23] = S. cerevisiae deletion strains, locus YML094W, strain GIM5, stronger effect = lower value
[24] = S. cerevisiae deletion strains, locus YMR219W, strain ESC1, stronger effect = lower value
[25] = S. cerevisiae deletion strains, locus YMR263W, strain SAP30, stronger effect = lower value
[26] = S. cerevisiae deletion strains, locus YNL298W, strain CLA4 (second series), stronger effect = lower value
[27] = S. cerevisiae deletion strains, locus YNR030W, strain Alg12, stronger effect = lower value
[28] = S. cerevisiae deletion strains, locus YPR135W, strain CTF4, stronger effect = lower value

Measured: normalized growth

OCc1cnc[nH]1
inactive: S. cerevisiae deletion strains, locus YAL040C, strain CLN3, stronger effect = lower value 0.98 | S. cerevisiae deletion strains, locus YCL061C, strain MRC1 (second series), stronger effect = lower value 1 | S. cerevisiae deletion strains, locus YDR363W, strain ESC2, stronger effect = lower value 1.01 | S. cerevisiae deletion strains, locus YER002W, strain NOP16, stronger effect = lower value 1.03 | [1] 1.01 | S. cerevisiae deletion strains, locus YGR229C, strain SMI1, stronger effect = lower value 0.987 | [2] 1 | [3] 1.05 | S. cerevisiae deletion strains, locus YNL175C, strain NOP13, stronger effect = lower value 1.02 | S. cerevisiae deletion strains, locus YNL197C, strain WHI3, stronger effect = lower value 1.01 | S. cerevisiae deletion strains, locus YNL224C, strain SQS1, stronger effect = lower value 1.01 | [4] 1 | S. cerevisiae deletion strains, locus YOR083W, strain WHI5 (second series), stronger effect = lower value 0.989 | [5] 1.01 | [6] 1.01

N#Cc1c(F)cccc1Oc1ccc(F)cc1
inactive: [7] 0.999 | [8] 0.957 | [9] 1.01 | [10] 0.98 | [11] 0.986 | [12] 0.941 | [13] 0.966 | [1] 0.971 | [14] 0.848 | [15] 0.948 | [16] 0.999 | [17] 0.946 | [18] 0.972 | [19] 0.851 | [20] 0.979 | [21] 0.941 | [22] 0.907 | [23] 0.97 | [24] 0.971 | [25] 0.998 | [2] 0.891 | [3] 0.991 | [26] 0.928 | [4] 0.962 | [27] 0.986 | [5] 0.956 | [6] 0.978 | [28] 0.905

N#Cc1ncc(C(F)(F)F)cc1Oc1ccc(Cl)cc1
inactive: [14] 0.843 | [23] 0.907 | [25] 0.913 | [2] 1.01 | [28] 0.889
active: [7] 0.921 | [8] 0.789 | [9] 0.898 | [10] 0.868 | [12] 0.799 | [13] 0.903 | [1] 0.708 | [15] 0.745 | [16] 0.911 | [17] 0.594 | [18] 0.842 | [19] 0.694 | [20] 0.829 | [21] 0.595 | [22] 0.658 | [24] 0.814 | [3] 0.892 | [26] 0.709 | [4] 0.849 | [27] 0.737 | [5] 0.751 | [6] 0.844 | S. cerevisiae strains, strain wild type, stronger effect = lower value 0.851

Cc1cccc(C(=O)O)c1O
inactive: [7] 1.01 | S. cerevisiae deletion strains, locus YBR021W, strain FUR4, stronger effect = lower value 0.997 | [8] 1.02 | S. cerevisiae deletion strains, locus YCL029C, strain bik1, stronger effect = lower value 1.02 | S. cerevisiae deletion strains, locus YDL035C, strain GPR1, stronger effect = lower value 0.999 | S. cerevisiae deletion strains, locus YDL074C, strain BRE1, stronger effect = lower value 1.02 | [10] 1.02 | [11] 1.01 | S. cerevisiae deletion strains, locus YDL185W, strain tfp1, stronger effect = lower value 1.02 | S. cerevisiae deletion strains, locus YDL192W, strain arf1, stronger effect = lower value 1.01 | S. cerevisiae deletion strains, locus YDR101C, strain arx1, stronger effect = lower value 1.01 | S. cerevisiae deletion strains, locus YDR162C, strain NBP2, stronger effect = lower value 1.02 | S. cerevisiae deletion strains, locus YDR318W, strain mcm21, stronger effect = lower value 1.02 | S. cerevisiae deletion strains, locus YDR388W, stronger effect = lower value 1.02 | S. cerevisiae deletion strains, locus YDR502C, strain sam2, stronger effect = lower value 1.01 | [13] 1.01 | S. cerevisiae deletion strains, locus YER110C, stronger effect = lower value 1.01 | S. cerevisiae deletion strains, locus YER155C, strain BEM2, stronger effect = lower value 1 | S. cerevisiae deletion strains, locus YER167W, strain BCK2, stronger effect = lower value 1.01 | S. cerevisiae deletion strains, locus YGL078C, strain dbp3, stronger effect = lower value 1 | S. cerevisiae deletion strains, locus YGL086W, strain mad1, stronger effect = lower value 1.01 | S. cerevisiae deletion strains, locus YGL248W, strain PDE1, stronger effect = lower value 1.02 | [1] 1.01 | S. cerevisiae deletion strains, locus YGR135W, strain pre9, stronger effect = lower value 1.02 | S. cerevisiae deletion strains, locus YGR252W, strain gcn5, stronger effect = lower value 1 | [14] 1.02 | S. cerevisiae deletion strains, locus YHR079C, strain IRE1 (second series), stronger effect = lower value 1.01 | S. cerevisiae deletion strains, locus YHR094C, strain hxt1, stronger effect = lower value 1.01 | S. cerevisiae deletion strains, locus YHR129C, strain ARP1, stronger effect = lower value 1.01 | S. cerevisiae deletion strains, locus YHR200W, strain rpn10, stronger effect = lower value 1.02 | S. cerevisiae deletion strains, locus YIL066C, strain RNR3, stronger effect = lower value 1.02 | S. cerevisiae deletion strains, locus YIL073C, strain SPO22, stronger effect = lower value 1.02 | S. cerevisiae deletion strains, locus YIL125W, strain kgd1, stronger effect = lower value 1.01 | S. cerevisiae deletion strains, locus YIR030C, strain dcg1, stronger effect = lower value 1.02 | S. cerevisiae deletion strains, locus YJL095W, strain BCK1, stronger effect = lower value 1.02 | S. cerevisiae deletion strains, locus YJL134W, strain LCB3, stronger effect = lower value 1.01 | S. cerevisiae deletion strains, locus YJL168C, strain set2, stronger effect = lower value 1 | S. cerevisiae deletion strains, locus YJL187C, strain SWE1 (second series), stronger effect = lower value 1.02 | [16] 1.01 | S. cerevisiae deletion strains, locus YKL009W, strain mrt4, stronger effect = lower value 0.968 | S. cerevisiae deletion strains, locus YKL068W, stronger effect = lower value 1 | S. cerevisiae deletion strains, locus YKL085W, strain MDH1 (second series), stronger effect = lower value 1 | S. cerevisiae deletion strains, locus YKL085W, strain MDH1, stronger effect = lower value 1 | S. cerevisiae deletion strains, locus YKR001C, strain vps1, stronger effect = lower value 1.02 | [19] 0.993 | S. cerevisiae deletion strains, locus YLR058C, strain SHM2, stronger effect = lower value 1.02 | S. cerevisiae deletion strains, locus YLR102C, strain apc9, stronger effect = lower value 1.01 | [22] 1.04 | S. cerevisiae deletion strains, locus YLR268W, strain sec22, stronger effect = lower value 1.03 | S. cerevisiae deletion strains, locus YLR330W, strain CHS5, stronger effect = lower value 1.01 | S. cerevisiae deletion strains, locus YLR342W, strain FKS1 (second series), stronger effect = lower value 0.995 | S. cerevisiae deletion strains, locus YLR371W, strain rom2, stronger effect = lower value 1.02 | S. cerevisiae deletion strains, locus YLR418C, strain cdc73, stronger effect = lower value 1.05 | S. cerevisiae deletion strains, locus YML016C, strain PPZ1, stronger effect = lower value 1.01 | S. cerevisiae deletion strains, locus YML032C, strain rad52, stronger effect = lower value 1.02 | S. cerevisiae deletion strains, locus YML124C, strain tub3, stronger effect = lower value 1.02 | S. cerevisiae deletion strains, locus YMR078C, strain ctf18, stronger effect = lower value 1.02 | S. cerevisiae deletion strains, locus YMR223W, strain ubp8, stronger effect = lower value 1.02 | [2] 0.975 | S. cerevisiae deletion strains, locus YNL067W, strain RPL9B, stronger effect = lower value 1.02 | [3] 1.01 | S. cerevisiae deletion strains, locus YNL233W, strain BNI4, stronger effect = lower value 1.02 | S. cerevisiae deletion strains, locus YNL250W, strain rad50, stronger effect = lower value 1.02 | S. cerevisiae deletion strains, locus YNL271C, strain bni1, stronger effect = lower value 1 | S. cerevisiae deletion strains, locus YNL298W, strain CLA4, stronger effect = lower value 0.996 | S. cerevisiae deletion strains, locus YNL307C, strain MCK1, stronger effect = lower value 1.02 | [4] 1.01 | S. cerevisiae deletion strains, locus YNR052C, strain pop2, stronger effect = lower value 1.03 | S. cerevisiae deletion strains, locus YOL012C, strain htz1 0.786 | S. cerevisiae deletion strains, locus YOL147C, strain pex11, stronger effect = lower value 1.01 | S. cerevisiae deletion strains, locus YOR061W, strain CKA2, stronger effect = lower value 1.01 | S. cerevisiae deletion strains, locus YOR069W, strain VPS5, stronger effect = lower value 1.02 | S. cerevisiae deletion strains, locus YOR136W, strain idh2, stronger effect = lower value 1.01 | S. cerevisiae deletion strains, locus YOR144C, strain elg1, stronger effect = lower value 1.01 | S. cerevisiae deletion strains, locus YOR184W, strain ser1, stronger effect = lower value 1.02 | S. cerevisiae deletion strains, locus YOR316C, strain cot1, stronger effect = lower value 1.02 | [5] 1.01 | [6] 1.01 | S. cerevisiae deletion strains, locus YPR119W, strain clb2, stronger effect = lower value 1.01 | S. cerevisiae deletion strains, locus YPR141C, strain kar3, stronger effect = lower value 1.01 | S. cerevisiae deletion strains, locus YPR163C, strain tif3, stronger effect = lower value 1.02 | S. cerevisiae deletion strains, locus YPR167C, strain met16, stronger effect = lower value 1.01 | S. cerevisiae deletion strains, strain wtn01, stronger effect = lower value 1
